In all, about 5,500 compounds went through this assay and about 2,000 (36%) were called active. Inconclusive results (about 18%) are left out. Rule as the data show it: active = normalized growth mostly below about 0.91 (no sharp cut-off); inconclusive = no clear call, values can overlap the other calls; inactive = mostly above about 0.92. The list shows a part of the results.
Assay: chemical genetic growth profiling, strain panel (AID 1159580);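 also: tested at 20 µM; growth read once vehicle control cultures reached saturation at 30 °C; 1 = growth at the plate median or of vehicle wells; lower values mean less growth of the strain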
Conditions: growth OD

Measured: normalized growth

CC(C)(C)NCC(O)COc1cccc2c1C[C@H](O)[C@H](O)C2 (stereo not given in full)
inactive: S. cerevisiae deletion strains, locus YJR075W, strain HOC1, active compounds read low 1 | S. cerevisiae deletion strains, locus YKL009W, strain mrt4, active compounds read low 0.972 | S. cerevisiae deletion strains, locus YKL068W, active compounds read low 0.986 | S. cerevisiae deletion strains, locus YKL085W, strain MDH1 (second series), active compounds read low 0.99 | S. cerevisiae deletion strains, locus YKL085W, strain MDH1, active compounds read low 0.99 | S. cerevisiae deletion strains, locus YKL160W, strain elf1, active compounds read low 1.01 | S. cerevisiae deletion strains, locus YKL190W, strain CNB1, active compounds read low 0.993 | S. cerevisiae deletion strains, locus YKR001C, strain vps1, active compounds read low 1 | S. cerevisiae deletion strains, locus YKR026C, strain gcn3, active compounds read low 1.01 | S. cerevisiae deletion strains, locus YKR091W, strain srl3, active compounds read low 0.993 | S. cerevisiae deletion strains, locus YLL001W, strain dnm1, active compounds read low 1.01 | S. cerevisiae deletion strains, locus YLL026W, active compounds read low 1.01 | S. cerevisiae deletion strains, locus YLL041C, strain sdh2, active compounds read low 1 | S. cerevisiae deletion strains, locus YLR027C, strain aat2, active compounds read low 1 | S. cerevisiae deletion strains, locus YLR039C, strain RIC1, active compounds read low 0.973 | S. cerevisiae deletion strains, locus YLR058C, strain SHM2, active compounds read low 0.997 | S. cerevisiae deletion strains, locus YLR102C, strain apc9, active compounds read low 0.992 | S. cerevisiae deletion strains, locus YLR113W, strain HOG1, active compounds read low 1.05 | S. cerevisiae deletion strains, locus YLR221C, strain rsa3, active compounds read low 1 | S. cerevisiae deletion strains, locus YLR258W, strain gsy2, active compounds read low 0.998 | S. cerevisiae deletion strains, locus YLR262C, strain YPT6 (second series), active compounds read low 1.01 | S. cerevisiae deletion strains, locus YLR262C, strain YPT6, active compounds read low 0.928 | S. cerevisiae deletion strains, locus YLR268W, strain sec22, active compounds read low 0.994 | S. cerevisiae deletion strains, locus YLR320W, strain mms22, active compounds read low 1.02 | S. cerevisiae deletion strains, locus YLR330W, strain CHS5, active compounds read low 0.986 | S. cerevisiae deletion strains, locus YLR342W, strain FKS1 (second series), active compounds read low 0.993 | S. cerevisiae deletion strains, locus YLR342W, strain FKS1, active compounds read low 1.01 | S. cerevisiae deletion strains, locus YLR357W, strain rsc2, active compounds read low 1.01 | S. cerevisiae deletion strains, locus YLR370C, strain arc18, active compounds read low 1.02 | S. cerevisiae deletion strains, locus YLR371W, strain rom2, active compounds read low 0.994 | S. cerevisiae deletion strains, locus YLR384C, strain iki3, active compounds read low 1.02 | S. cerevisiae deletion strains, locus YLR418C, strain cdc73, active compounds read low 0.946 | S. cerevisiae deletion strains, locus YML016C, strain PPZ1, active compounds read low 1 | S. cerevisiae deletion strains, locus YML032C, strain rad52, active compounds read low 0.999 | S. cerevisiae deletion strains, locus YML120C, strain ndi1, active compounds read low 1.01 | S. cerevisiae deletion strains, locus YML124C, strain tub3, active compounds read low 0.995 | S. cerevisiae deletion strains, locus YMR058W, strain fet3, active compounds read low 1.01 | S. cerevisiae deletion strains, locus YMR078C, strain ctf18, active compounds read low 0.982 | S. cerevisiae deletion strains, locus YMR125W, strain sto1, active compounds read low 1.01 | S. cerevisiae deletion strains, locus YMR129W, active compounds read low 1.01 | S. cerevisiae deletion strains, locus YMR205C, strain PFK2, active compounds read low 1.02 | S. cerevisiae deletion strains, locus YMR223W, strain ubp8, active compounds read low 0.964 | S. cerevisiae deletion strains, locus YMR231W, strain pep5, active compounds read low 0.998 | S. cerevisiae deletion strains, locus YMR263W, strain SAP30, active compounds read low 1.02 | S. cerevisiae deletion strains, locus YMR307W, strain GAS1, active compounds read low 0.959 | S. cerevisiae deletion strains, locus YNL067W, strain RPL9B, active compounds read low 1.02 | S. cerevisiae deletion strains, locus YNL071W, strain lat1, active compounds read low 0.999 | S. cerevisiae deletion strains, locus YNL128W, strain TEP1, active compounds read low 0.988 | S. cerevisiae deletion strains, locus YNL183C, strain NPR1, active compounds read low 1 | S. cerevisiae deletion strains, locus YNL209W, strain ssb2, active compounds read low 0.994 | S. cerevisiae deletion strains, locus YNL233W, strain BNI4, active compounds read low 1.04 | S. cerevisiae deletion strains, locus YNL248C, strain rpa49, active compounds read low 1.01 | S. cerevisiae deletion strains, locus YNL250W, strain rad50, active compounds read low 0.972 | S. cerevisiae deletion strains, locus YNL271C, strain bni1, active compounds read low 0.988 | S. cerevisiae deletion strains, locus YNL298W, strain CLA4, active compounds read low 0.983 | S. cerevisiae deletion strains, locus YNL307C, strain MCK1, active compounds read low 0.986 | S. cerevisiae deletion strains, locus YNL322C, strain KRE1 (second series), active compounds read low 1.01 | S. cerevisiae deletion strains, locus YNL322C, strain KRE1, active compounds read low 0.992 | S. cerevisiae deletion strains, locus YNR049C, strain mso1, active compounds read low 1.01 | S. cerevisiae deletion strains, locus YNR052C, strain pop2, active compounds read low 0.989 | S. cerevisiae deletion strains, locus YOL006C, strain TOP1, active compounds read low 1.05 | S. cerevisiae deletion strains, locus YOL012C, strain htz1 1.13 | S. cerevisiae deletion strains, locus YOL147C, strain pex11, active compounds read low 0.992 | S. cerevisiae deletion strains, locus YOR001W, strain rrp6, active compounds read low 1 | S. cerevisiae deletion strains, locus YOR061W, strain CKA2, active compounds read low 1 | S. cerevisiae deletion strains, locus YOR069W, strain VPS5, active compounds read low 0.999 | S. cerevisiae deletion strains, locus YOR070C, strain gyp1, active compounds read low 1 | S. cerevisiae deletion strains, locus YOR080W, strain dia2, active compounds read low 1.01 | S. cerevisiae deletion strains, locus YOR083W, strain WHI5, active compounds read low 1 | S. cerevisiae deletion strains, locus YOR106W, strain vam3, active compounds read low 1.02 | S. cerevisiae deletion strains, locus YOR136W, strain idh2, active compounds read low 0.994 | S. cerevisiae deletion strains, locus YOR144C, strain elg1, active compounds read low 0.999 | S. cerevisiae deletion strains, locus YOR184W, strain ser1, active compounds read low 0.974 | S. cerevisiae deletion strains, locus YOR231W, strain MKK1, active compounds read low 1.06 | S. cerevisiae deletion strains, locus YOR265W, strain rbl2, active compounds read low 1.01 | S. cerevisiae deletion strains, locus YOR270C, strain vph1, active compounds read low 1.01 | S. cerevisiae deletion strains, locus YOR290C, strain snf2, active compounds read low 1.01 | S. cerevisiae deletion strains, locus YOR316C, strain cot1, active compounds read low 0.985 | S. cerevisiae deletion strains, locus YPL051W, strain arl3, active compounds read low 1 | S. cerevisiae deletion strains, locus YPL078C, strain atp4, active compounds read low 1 | S. cerevisiae deletion strains, locus YPL106C, strain sse1, active compounds read low 1.01 | S. cerevisiae deletion strains, locus YPL240C, strain hsp82, active compounds read low 0.997 | S. cerevisiae deletion strains, locus YPL241C, strain CIN2, active compounds read low 0.987 | S. cerevisiae deletion strains, locus YPL256C, strain CLN2, active compounds read low 1.02 | S. cerevisiae deletion strains, locus YPR119W, strain clb2, active compounds read low 0.996 | S. cerevisiae deletion strains, locus YPR141C, strain kar3, active compounds read low 0.994 | S. cerevisiae deletion strains, locus YPR163C, strain tif3, active compounds read low 0.991 | S. cerevisiae deletion strains, locus YPR167C, strain met16, active compounds read low 0.987 | S. cerevisiae deletion strains, strain wtn01, active compounds read low 0.983 | S. cerevisiae strains, strain wild type, active compounds read low 0.998

— PubChem BioAssay AID1159580 (chemical genetic matrix, 2015)
